SARS PLP yeast: inhibitors of SARS-CoV papain-like protease in yeast; S. cerevisiae expressing SARS-CoV PLpro, growth rescue; Potency, µM (doses to about 32.9 µM), hits mostly activators; hit rate 0.19% among 330,000; calls by dose curve; further: nearly all actives have a fitted effect of over 55% in size
Pf growth 96h: P. falciparum growth inhibition at 96 hour, primary screen for plastid delayed-death inhibitors; Potency, µM (top dose mostly 28.7 µM), actives largely listed as inhibitors; hit rate 6.9% among 320,000; P. falciparum luciferase reporter growth, 96 h
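Infected RBCs, 2% Hct / 0.05% parasitemia final; luciferase-reporter P. falciparum; cpd 96 h, 37 C, 5% CO2; luciferase detection reagent; luminescence.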
Cycloheximide cs: counter-screen hit for Shiga toxin inhibitors, cycloheximide; AID 2314; hit rate 12% among 300,000; cell reporter, cycloheximide protein synthesis inhibition counterscreen; max response, %; in the data active means max response mostly above about 13%, no sharp cut-off; inactive means mostly below about 14%; further: read at 38.3 µM for the half of the compounds with a filed dose
Shiga toxin inh: Shiga toxin inhibition. Vero cells, Shiga toxin protein synthesis inhibition reporter. inhibition, % at 38.7 µM. hit rate 9.2% among 290,000; in the data active means inhibition mostly above about 28%, no sharp cut-off; inactive means mostly below about 43%
NS1 inh: inhibitors of influenza NS1 protein function | Potency, µM (top dose mostly 46.1 µM) | hit rate 0.4% among 270,000; calls by dose curve; further: actives are rising curves; nearly all actives have a fitted effect of over 50% in size
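Read-out: OD600 growth recovery of NS1-expressing budding yeast. Cells grown overnight at 30C in -URA glucose medium, washed, resuspended and diluted 1:100 in 2% galactose assay medium, pH 6.0. Same strain lacking NS1 served as positive control.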
Pf growth 48h: inhibits P. falciparum growth in the first generation, 48 h | Potency, µM (highest dose often 28.7 µM), usual class: inhibitors | hit rate 5.9% among 310,000 | P. falciparum luciferase growth in erythrocytes, 48 h | AID 504832
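Luciferase-expressing parasites in RBCs, 2% Hct / 0.1% parasitemia final; RPMI 1640 + 0.5% Albumax; 37 C, 5% CO2, one generation; luminescence read-out, lower signal = inhibition.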
A number is an active result; i = inactive; ? = inconclusive; nt = no result given. Rows were chosen to be rich in hits. Some 21% of all compounds tested hit in one or more screens of this group. Unless noted, the call rests on the fitted dose curve; in most records, active means well fitted inhibition curve with a large enough effect; inconclusive means small, poorly fitted or top-dose-only effect, or another doubt; inactive means no such curve, though single readings can be large or run the other way.

SMILES	SARS PLP yeast	Pf growth 96h	Cycloheximide cs	Shiga toxin inh	NS1 inh	Pf growth 48h
CCOC(=O)N1CCN(C(=O)C2CCC(=O)N(Cc3ccc(Cl)cc3)C2)CC1 (stereo not given)	i	i	i	i	i	i
COc1cc2c(cc1OC)C(C)N(C(=O)c1sc(-c3cnccn3)nc1C)CC2 (stereo not given)	i	?	i	i	i	?
Cc1nc(C)c(C(=O)OCC(=O)NCCc2ccc(F)cc2)s1	i	i	nt	nt	nt	i
COc1ccc2c(c1OC)C(=O)OC2N1C(=O)CC[C@H]1C(=O)Nc1ccc2c(c1)OCO2 (stereo not given in full)	i	i	i	i	i	i
COc1ccc(CCCNC(=O)C2CCC(=O)N(Cc3ccc(Cl)cc3)C2)cc1 (stereo not given)	i	?	i	i	i	?
CCOC(=O)c1sc(-c2cccs2)nc1C	i	i	43	130	nt	i
Cc1cc(C)c2nc(N(CCCN(C)C)C(=O)c3ccc(S(=O)(=O)N4CCCCCC4)cc3)sc2c1	i	11.7µM	nt	nt	nt	9.28µM
CCCSc1nnc(NC(=O)c2ccco2)s1	i	i	24	109	nt	i
Cc1ccc(NC(=O)c2sc3ccccc3c2Cl)nc1	i	i	42.9	65.4	i	i
OCCC1CN(Cc2cccc3c2OCO3)CCN1C1CCCCC1 (stereo not given)	i	i	i	i	i	i
CC(C)N(C(=O)CSc1nnc(NC(=O)c2ccco2)s1)C(C)C	i	i	i	i	nt	i
CCOC(=O)C1=C(Nc2ccc(Cl)cc2)OCC1=O	i	2.62µM	i	i	i	11.7µM
COc1cccc(C2C(C(=O)c3sc(C)nc3C)=C(O)C(=O)N2CCN(C)C)c1OC (stereo not given)	i	i	i	i	8.9µM	i
Nc1nc2nc(-c3cccs3)cc(C(F)(F)F)n2n1	i	i	i	i	i	i
C/C(=N\NC(=O)Cc1c[nH]c2ccccc12)c1ccc2ccccc2c1	i	i	i	i	nt	?
O=C(CC(Nc1cccc(Cl)c1Cl)C(=O)O)c1ccccc1 (stereo not given)	i	i	56.6	102.4	?	i
CCN(CC)S(=O)(=O)c1ccc2c(c1)nc(CCC(=O)Nc1ccc3c(c1)OCO3)n2C	i	9.28µM	i	i	i	?
COc1ccc(CCN(Cc2ccccn2)C(=S)Nc2ccccc2Cl)cc1OC	i	13.1µM	i	i	nt	?
CSc1nncc(/C(C)=N\Nc2ccccc2)n1	i	i	i	i	i	i
CNC(=O)c1oc(-c2ccccc2)nc1C	i	i	i	i	i	i
Cn1c(=O)c2c(SCc3cccnc3)nc(CC(C)(C)C)nc2n(C)c1=O	i	?	i	i	i	nt
COc1ccccc1NS(=O)(=O)c1cc(NC(=O)Nc2ccccc2)ccc1N1CCCCC1	i	1.47µM	i	i	?	2.62µM
Cc1cc(C)c2cc(CN(CC3CCCO3)C(=S)NCc3ccco3)c(=O)[nH]c2c1 (stereo not given)	i	?	i	i	i	?
CSc1nnc(NC(=O)c2ccco2)s1	i	i	16	nt	i	i
CCc1cc2c(=O)c(-c3nc4ccccc4[nH]3)coc2c(CN2CCCCC2)c1O	i	i	26.6	i	i	i
SMILES	SARS PLP yeast	Pf growth 96h	Cycloheximide cs	Shiga toxin inh	NS1 inh	Pf growth 48h
COc1ccc(NC(=O)CSc2nnc(Cc3cccs3)n2C)cc1	i	i	nt	nt	nt	?
O=C(Cc1n[nH]c(=O)c2ccccc12)Nc1cccc(S(=O)(=O)N2CCCC2)c1	i	?	i	i	i	?
COc1ccc2nc(NC(=O)c3ccoc3C)sc2c1	i	i	48.2	37.6	i	i
NCCSC(c1ccccc1)c1ccccc1	nt	nt	nt	nt	i	nt
Cc1ccc(S(=O)(=O)Nc2cccc3cccnc23)cc1	i	3.7µM	i	i	i	nt
N#Cc1c(SCC(=O)N2CCCCC2)nsc1SCC(=O)N1CCCCC1	i	i	i	i	i	14.7µM
CC1CCC2C(=O)N(c3ccccc3OC(=O)c3ccccc3F)C(=O)C2C1 (stereo not given)	i	i	i	i	i	i
CCCCN1Cc2c(nc3cc(-c4ccco4)[nH]n3c2=O)C1=O	i	i	i	i	i	i
Cc1cc(C)n2nc(SCC(=O)Nc3ccc(F)c(F)c3F)nc2n1	i	?	nt	nt	nt	?
COc1ccc2c(Cl)c(C(=O)N/N=C/c3c(C)[nH]c4ccccc34)sc2c1	i	?	i	i	?	i
CC(C)=CC(=O)Nc1ccc(OCc2ccccc2)cc1	i	i	52.5	126.0	i	?
CCn1cc(C(=O)NCc2cccnc2)c2cc(OC)c(OC)cc2c1=O	i	2.1µM	i	i	i	i
CCn1ncc(NC(=S)NCCc2ccccc2)c1C(N)=O	i	i	i	i	i	i
O=C(c1cc2nc(-c3ccc(F)cc3)cc(C(F)(F)F)n2n1)N1CCCCC1c1cccnc1 (stereo not given)	i	i	i	i	nt	3.7µM
COCCn1c(C)cc(C(=O)CSc2nncn2-c2ccccc2)c1C	i	i	i	i	i	i
Cc1c(C#N)c(O)n(C)c(=O)c1N=Nc1ccc(S(N)(=O)=O)cc1	i	i	i	108	nt	i
COc1ccc(CNC(=O)c2cc(-c3cccs3)on2)cc1	i	nt	19	i	i	i
O=C(Nc1ccc(O)cc1)c1ccccc1OCc1ccccc1	i	?	i	i	i	?
Cc1ccc(-c2csc(/C(C#N)=C(\O)CCl)n2)cc1	i	i	33	93	nt	i
Cn1cc(S(=O)(=O)N2CCc3ccccc32)cc1C(=O)Nc1ccc(Cl)cc1	i	i	i	i	i	13µM
O=C(CNc1cccc(S(=O)(=O)N2CCCC2)c1)Nc1ccc(C(F)(F)F)cc1	i	1.9µM	nt	nt	nt	4.1µM
CCOc1ccc(CSC2=NCCN2)cc1[N+](=O)[O-]	i	?	i	i	i	?
Fc1cccc2sc(Nc3nc4cc5c(cc4s3)OCCO5)nc12	i	i	51	96	i	i
COc1ccc(N2CCN(C(c3cc(OC)ccc3OC)c3nnnn3CC3CCCO3)CC2)cc1 (stereo not given)	i	i	i	i	i	?
COc1ccc(S(=O)(=O)N2CCC(C(=O)N3CCc4ccccc4C3)CC2)cc1	i	i	i	i	i	?
CC1=NN(c2nc(-c3ccccc3)cs2)C(=O)C1	i	i	16.0	i	i	?
O=C(CSc1n[nH]c(-c2ccco2)n1)Nc1ccccc1	i	i	nt	nt	nt	i
O=c1oc2ccccc2c(Nc2ccc(F)cc2)c1[N+](=O)[O-]	i	i	i	i	nt	?
